Only some compounds are listed: those with a hit (about 32% of all), similar ones and a draw of the others.
PostGolgi ctrl = growth inhibition of yeast control strain, primary screen, counter-screen for post-Golgi transport modulator project; efflux-deficient yeast background strain, growth absorbance A615, 16 h; inhibition, % at 10 µM; actives 5% (n = 98,000); AID 738, 2007
CYP2C19 inhib = blockers of cytochrome P450 2C19 activity – biochemical, luminescence, ADME assay, primary screen; CYP2C19 Supersomes, luciferin-H EGE luminescence, 30 min; AID 778, 2007; actives 21% (n = 96,000); inhibition, % at 5 µM; P33261;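 active = CYP2C19 inhibition above a set limit at 5 µM in the primary screen, cut at about 50% in these data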
Target sequence (P33261 whole entry, looked up): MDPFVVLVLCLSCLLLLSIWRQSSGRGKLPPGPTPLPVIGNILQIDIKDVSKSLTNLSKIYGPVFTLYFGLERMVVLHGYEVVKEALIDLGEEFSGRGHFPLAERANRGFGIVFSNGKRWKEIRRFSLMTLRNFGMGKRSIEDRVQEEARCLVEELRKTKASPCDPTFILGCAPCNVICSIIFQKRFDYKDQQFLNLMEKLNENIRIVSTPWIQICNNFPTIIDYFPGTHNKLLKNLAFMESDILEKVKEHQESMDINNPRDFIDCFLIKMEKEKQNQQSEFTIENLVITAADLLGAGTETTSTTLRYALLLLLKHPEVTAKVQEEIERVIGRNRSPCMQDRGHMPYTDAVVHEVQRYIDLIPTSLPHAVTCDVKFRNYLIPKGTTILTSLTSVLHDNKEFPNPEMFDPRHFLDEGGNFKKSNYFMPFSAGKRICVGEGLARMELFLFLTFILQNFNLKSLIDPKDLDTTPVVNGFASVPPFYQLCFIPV
CYP2C9 inh = blockers of cytochrome P450 2C9 activity – biochemical, luminescence, ADME assay, primary screen; AID 777, 2007; actives 20% (n = 96,000); inhibition, % at 5 µM; CYP2C9 Supersomes, luciferin-H conversion; P11712;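 active = blocking of liver enzyme CYP2C9 beyond about 50% at 5 µM, limit read from the data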
CYP2C19 act = human CYP2C19 activators, primary screen, biochemical, luminescence. 96,000 tested, under 10 active. recombinant CYP2C19, luciferin-H EGE luminescence; hits give high values; 0 = fully inhibited enzyme, 1 = untreated enzyme. activation factor at 5 µM;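 active = activation factor of at least 2 at 5 µM in the primary screen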
PostGolgi yeast = phenotypic screen on post-Golgi transport, primary screen; post-Golgi transport phenotypic cell assay; inhibition, % at 10 µM; actives 0.9% (n = 98,000);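 note: yeast cells grown in 1536-well plates; yeast grown about 18 h at 30C before absorbance read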
CYP2C9 activ = human CYP2C9 activators, primary screen, biochemical, luminescence; recombinant CYP2C9, luciferin-H conversion; hits give high values; factor 1 = untreated enzyme, 0 = blocked; activation factor at 5 µM; actives 1.4% (n = 96,000); AID 1024, 2008;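 active = activation factor of 2 or more for CYP2C9 at a 5 µM dose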
Numbers stand for hits; i = inactive; nt = no result shown. Cut-off read from the data, not from the text of the source, unless noted: active = inhibition above about 30%; inactive = the rest.

SMILES	PostGolgi ctrl	CYP2C19 inhib	CYP2C9 inh	CYP2C19 act	PostGolgi yeast	CYP2C9 activ
Cc1ccc2cc3cc(C(=O)N4CCN(Cc5ccccc5)CC4)sc3nc2c1	i	i	i	i	nt	i
N#CC(c1ccccc1)c1ccc(C(=O)c2ccc(F)cc2)cc1 (configuration not stated)	i	91	99	i	i	i
CCc1n[nH]c2c1/C(=N\O)CC(C)(C)C2	i	i	i	i	98	i
c1ccn2c(Cc3nnc4ccccn34)nnc2c1	i	i	i	i	i	i
COc1ccc(C2CC(=O)C(C=NCCN3CCOCC3)=C(O)C2)cc1 (configuration not stated)	i	nt	nt	nt	i	nt
O=S(=O)(c1ccc2ccccc2c1)N1CCCOC1	i	i	i	i	i	3.5
Cn1cnnc1Sc1nc2ccccc2nc1NS(=O)(=O)c1ccccc1	i	i	96.6	i	i	i
C=CCn1c(SCC(=O)Nc2cccc(C(=O)OC)c2)nnc1C(C)NC(=O)c1cccs1 (configuration not stated)	i	71	82	i	i	i
CCN(c1ccccc1)S(=O)(=O)c1ccc(OCc2c(C)noc2C)cc1	i	72	86	i	i	i
Cc1cc(C)n(C(=O)Cc2cn3ccsc3n2)n1	i	i	i	i	i	i
N/C(COc1ccc(F)cc1)=N\NC(=O)c1cccnc1Oc1ccccc1	i	i	i	i	i	i
CC(=O)Nc1cccc(N2C(=O)CC(Cc3ccccc3)C2=O)c1 (configuration not stated)	i	i	i	i	i	i
CC1CCCCN1Cc1c(C#N)c2ccccc2n1C (configuration not stated)	i	52	i	i	i	i
COc1ccc(NC(=O)CCSc2cc(C)c3ccccc3n2)cc1	i	i	i	i	i	i
COCCN(C(=O)CNC(=O)c1cccs1)C(C(=O)NC1CCCCC1)c1ccco1 (configuration not stated)	i	i	i	i	i	i
COc1cc(-c2nc3n(n2)C(c2ccc(F)cc2)C2=C(CCCC2=O)N3)cc(OC)c1OC (configuration not stated)	i	i	i	i	i	i
O=[N+]([O-])c1ccc(N/N=C/c2c[nH]c3ccccc23)cc1	91	i	58	i	99	i
O=C(Nc1cccc(Cl)c1)C1CCCN(S(=O)(=O)c2cnc[nH]2)C1 (configuration not stated)	i	95	96	i	i	i
CCOc1ccc(NC(=O)CN2CCN(CC(=O)Nc3ccc(Cl)c(C(F)(F)F)c3)CC2)cc1	35.2	i	i	i	i	i
CSc1nc(N)nc(SCC(=O)c2ccccc2)c1C#N	i	i	i	i	i	i
Cc1cccc(NS(=O)(=O)c2cccc3cccnc23)n1	i	i	i	i	i	2.5
CSc1nc2nc(-c3ccccc3)cc(C(F)(F)F)n2n1	i	i	i	i	i	i
COCCCNC(=S)NNC(=O)c1cccnc1	i	i	i	i	i	i
Cc1cc(O)c(C(C)C)cc1N=C1CSC(=O)N1	i	i	i	i	i	i
Cc1ccc(-c2nc3ncccc3o2)cc1NC(=O)c1cc2ccccc2o1	i	i	i	i	i	i
SMILES	PostGolgi ctrl	CYP2C19 inhib	CYP2C9 inh	CYP2C19 act	PostGolgi yeast	CYP2C9 activ
CCN1C(=O)c2cccc3c(S(=O)(=O)Nc4ccc(OC)cc4OC)ccc1c23	i	78	96	i	i	i
Cc1cc(C(=O)CN2C(=O)CCC2=O)c(C)n1Cc1ccccc1	i	62.4	i	i	i	i
Cc1ccc(C2(C)NC(=O)N(CC(=O)Nc3cc(C)on3)C2=O)cc1 (configuration not stated)	30.8	i	i	i	i	i
COc1ccc(NC(=O)Nc2ccc(N(C)C)cc2)cc1	i	85.7	i	i	i	i
COc1ccc(OC)c(NC(=O)C2CCCN(S(=O)(=O)c3cccc4cccnc34)C2)c1 (configuration not stated)	i	69	i	i	i	i
COc1cccc2cc(C(=O)N3CCN(c4ccccn4)CC3)c(=O)oc12	i	i	i	i	i	i
CCOC(=O)c1[nH]c(C)c(/C(O)=C2\C(=O)C(=O)N(CCCN(C)C)C2c2ccncc2)c1C (configuration not stated)	i	i	i	i	i	i
Cc1cccc(OCC(=O)Nc2ccc(S(=O)(=O)N3CCCC3)cc2)c1	i	i	i	i	i	i
O=C(Nc1ccccc1-c1ccccc1)c1cccc([N+](=O)[O-])c1	i	90.6	i	i	i	i

Source: PubChem
